The full data set covers some 7,900 targets. This sample favours those with a hit. About 0.6% of all pairs of compound and target were hits.
Experiments:
Assay in all cases: log2 fold change, soluble protein after heating vs DMSO (PISA); higher = thermal stabilisation; K562 cells, 10 uM, 30 min; active = over 0.2 and 3.5 SD of the protein, either way, in both replicates (recomputed)
bafetinib = compound: Cc1ccc(NC(=O)c2ccc(CN3CC[C@H](N(C)C)C3)c(C(F)(F)F)c2)cc1Nc1nccc(-c2cncnc2)n1 [bafetinib]
In short: (§1)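 K562 cells at 2×10^6 cells/mL were treated for 30 min with 10 μM compound, and aliquots were heated for 3 min over 48°C-58°C before pooling. Extraction used PBS with 0.5% NP-40 at 4°C, and soluble protein was the supernatant after 21,000xg for 90 min, measured by TMTpro 16plex LC-MS/MS with channel sums equalised. Thermal stability values, relative to control samples and from duplicates, are log2 fold changes.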

[1] = compound: Cc1cccc(CC(=O)N2CCc3c2ccc(-c2cn(C)c4ncnc(N)c24)c3F)n1
In short: as §1

nilotinib = compound: Cc1cn(-c2cc(NC(=O)c3ccc(C)c(Nc4nccc(-c5cccnc5)n4)c3)cc(C(F)(F)F)c2)cn1 [nilotinib]
In short: as §1

[2] = compound: Cc1nc(Nc2n[nH]c3c2CN(C(=O)N[C@H](CN(C)C)c2ccccc2)C3(C)C)c2sccc2n1
In short: as §1

dasatinib = compound: Cc1nc(Nc2ncc(C(=O)Nc3c(C)cccc3Cl)s2)cc(N2CCN(CCO)CC2)n1 [dasatinib]
In short: as §1

[3] = compound: Cc1ncc(-c2ccnc(Nc3ccc(S(C)(=O)=O)cc3)n2)n1C(C)C
In short: as §1

[4] = compound: Cn1cc(-c2ccc3c(c2)CCN3C(=O)Cc2cccc(C(F)(F)F)c2)c2c(N)ncnc21
In short: as §1

[5] = compound: Cn1cc(-c2ccc3nnc(C(F)(F)c4ccc5ncccc5c4)n3n2)cn1
In short: as §1

tipifarnib = compound: Cn1cncc1[C@@](N)(c1ccc(Cl)cc1)c1ccc2c(c1)c(-c1cccc(Cl)c1)cc(=O)n2C [tipifarnib]
In short: as §1

mubritinib = compound: FC(F)(F)c1ccc(/C=C/c2nc(COc3ccc(CCCCn4ccnn4)cc3)co2)cc1 [mubritinib]
In short: as §1

Measured: log2 fold change

EEF1B2 (UniProt P24534)
Chain of UniProt P24534 (P24534 whole entry, looked up): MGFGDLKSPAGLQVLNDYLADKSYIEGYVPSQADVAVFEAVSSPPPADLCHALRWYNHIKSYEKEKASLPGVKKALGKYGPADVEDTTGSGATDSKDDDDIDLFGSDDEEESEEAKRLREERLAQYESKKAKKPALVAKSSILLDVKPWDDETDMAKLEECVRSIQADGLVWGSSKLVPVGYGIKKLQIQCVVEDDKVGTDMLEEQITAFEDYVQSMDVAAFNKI
inactive: bafetinib 0.006 | [1] 0.025 | nilotinib -0.042 | [2] -0.03 | dasatinib 0.026 | [3] 0.043 | [4] -0.057 | [5] -0.054 | tipifarnib -0.109 | mubritinib 0.058

EIF2S3 (UniProt P41091)
inactive: bafetinib 0.133 | [1] -0.023 | nilotinib -0.04 | [2] 0.072 | dasatinib 0.043 | [3] 0.014 | [4] -0.081 | [5] -0.052 | tipifarnib 0.019 | mubritinib -0.017

ELOVL5 isoform 2 (UniProt Q9NYP7)
inactive: bafetinib -0.166 | [1] 0.124 | nilotinib -0.182 | [2] 0.021 | dasatinib -0.147 | [3] -0.054 | [4] 0.063 | [5] 0.011 | tipifarnib -0.204 | mubritinib 0.068

DBT (UniProt P11182)
active: mubritinib -0.207
inactive: bafetinib 0.02 | [1] -0.037 | nilotinib 0.036 | [2] -0.014 | dasatinib -0.002 | [3] -0.033 | [4] -0.026 | [5] -0.03 | tipifarnib 0.011

EOGT (UniProt Q5NDL2)
inactive: bafetinib -0.009 | [1] -0.025 | nilotinib -0.044 | [2] 0.055 | dasatinib -0.052 | [3] -0.005 | [4] -0.082 | [5] -0.038 | tipifarnib 0.029 | mubritinib -0.021

FAM122A (UniProt Q96E09)
inactive: bafetinib -0.096 | [1] -0.185 | nilotinib 0.027 | [2] -0.184 | dasatinib -0.054 | [3] 0.059 | [4] 0.024 | [5] 0.037 | tipifarnib -0.059 | mubritinib 0.009

EGLN1 (UniProt Q9GZT9)
Chain of UniProt Q9GZT9 (Q9GZT9 whole entry, looked up): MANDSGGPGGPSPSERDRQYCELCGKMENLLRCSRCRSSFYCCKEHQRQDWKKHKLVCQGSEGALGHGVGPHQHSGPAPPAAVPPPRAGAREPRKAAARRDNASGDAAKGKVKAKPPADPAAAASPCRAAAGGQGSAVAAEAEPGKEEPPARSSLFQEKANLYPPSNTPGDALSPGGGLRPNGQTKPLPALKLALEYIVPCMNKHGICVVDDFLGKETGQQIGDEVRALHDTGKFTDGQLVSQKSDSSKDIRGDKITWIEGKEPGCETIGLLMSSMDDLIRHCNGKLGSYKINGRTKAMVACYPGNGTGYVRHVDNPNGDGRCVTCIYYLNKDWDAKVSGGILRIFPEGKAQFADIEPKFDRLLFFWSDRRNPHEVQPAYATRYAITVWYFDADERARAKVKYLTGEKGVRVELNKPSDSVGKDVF
inactive: bafetinib -0.031 | [1] -0.018 | nilotinib 0.066 | [2] -0.026 | dasatinib -0.073 | [3] -0.036 | [4] -0.01 | [5] 0.017 | tipifarnib 0.016 | mubritinib -0.116

CTSC (UniProt P53634)
Chain of UniProt P53634 (P53634 whole entry, looked up): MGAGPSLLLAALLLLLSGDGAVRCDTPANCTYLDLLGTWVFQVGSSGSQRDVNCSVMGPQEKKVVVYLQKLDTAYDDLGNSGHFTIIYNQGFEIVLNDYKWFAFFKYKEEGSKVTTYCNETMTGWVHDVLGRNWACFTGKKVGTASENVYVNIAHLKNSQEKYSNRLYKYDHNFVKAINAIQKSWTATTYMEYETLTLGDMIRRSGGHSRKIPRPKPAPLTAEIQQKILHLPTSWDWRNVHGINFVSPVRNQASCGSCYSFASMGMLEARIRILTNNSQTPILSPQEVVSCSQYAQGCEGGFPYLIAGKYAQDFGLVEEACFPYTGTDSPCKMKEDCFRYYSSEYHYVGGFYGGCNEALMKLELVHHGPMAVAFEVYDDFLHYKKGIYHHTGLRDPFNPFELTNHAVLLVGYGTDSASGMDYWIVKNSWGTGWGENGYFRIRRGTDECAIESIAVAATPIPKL
inactive: [1] -0.004 | nilotinib -0.008 | [2] 0 | dasatinib 0.046 | [3] -0.033 | [4] 0.041 | [5] 0.004 | tipifarnib -0.039 | mubritinib 0.056
active: bafetinib -0.452

DPH5 isoform 5 (UniProt Q9H2P9)
inactive: bafetinib 0.025 | [1] 0.037 | nilotinib 0.013 | [2] -0.023 | [3] 0.003 | [4] 0.085 | [5] 0.006 | tipifarnib -0.121 | mubritinib 0.049
active: dasatinib 0.253

ESYT1 isoform 2 (UniProt Q9BSJ8)
inactive: bafetinib 0.112 | [1] 0.137 | nilotinib -0.088 | [2] -0.208 | dasatinib -0.147 | [3] 0.022 | [4] -0.059 | [5] -0.06 | tipifarnib 0.007 | mubritinib -0.092

ETNK1 (UniProt Q9HBU6)
inactive: bafetinib -0.042 | [1] 0.037 | nilotinib -0.043 | [2] 0.08 | dasatinib -0.07 | [3] 0.06 | [4] 0.026 | [5] 0.008 | tipifarnib -0.183 | mubritinib 0.036

DHRS1 (UniProt Q96LJ7)
Chain of UniProt Q96LJ7 (Q96LJ7 whole entry, looked up): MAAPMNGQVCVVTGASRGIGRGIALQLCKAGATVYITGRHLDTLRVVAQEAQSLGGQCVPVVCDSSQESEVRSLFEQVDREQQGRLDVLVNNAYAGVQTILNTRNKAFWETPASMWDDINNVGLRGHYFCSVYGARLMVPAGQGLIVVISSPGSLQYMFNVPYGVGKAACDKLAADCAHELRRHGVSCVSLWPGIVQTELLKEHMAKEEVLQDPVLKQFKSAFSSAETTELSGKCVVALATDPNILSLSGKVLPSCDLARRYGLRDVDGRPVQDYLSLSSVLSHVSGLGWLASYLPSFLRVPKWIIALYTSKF
inactive: bafetinib 0.352 | [1] 0.316 | nilotinib 0.638 | [2] -0.076 | dasatinib 0.02 | [3] -0.14 | [5] -0.106 | tipifarnib 0.717 | mubritinib 0.178
active: [4] 1.1

FAM114A2 (UniProt Q9NRY5)
Chain of UniProt Q9NRY5 (Q9NRY5 whole entry, looked up): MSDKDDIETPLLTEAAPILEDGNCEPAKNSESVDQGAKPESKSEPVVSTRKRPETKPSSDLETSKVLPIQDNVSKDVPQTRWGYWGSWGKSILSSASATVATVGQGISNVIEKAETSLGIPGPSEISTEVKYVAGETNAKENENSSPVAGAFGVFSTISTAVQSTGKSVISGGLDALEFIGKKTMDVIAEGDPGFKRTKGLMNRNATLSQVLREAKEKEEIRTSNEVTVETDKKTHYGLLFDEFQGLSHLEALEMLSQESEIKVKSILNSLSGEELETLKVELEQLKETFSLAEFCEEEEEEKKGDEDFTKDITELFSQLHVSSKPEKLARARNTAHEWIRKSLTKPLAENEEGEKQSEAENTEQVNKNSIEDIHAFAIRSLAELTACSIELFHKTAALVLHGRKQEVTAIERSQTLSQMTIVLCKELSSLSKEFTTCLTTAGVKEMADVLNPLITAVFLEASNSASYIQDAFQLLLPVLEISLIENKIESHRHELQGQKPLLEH
inactive: bafetinib -0.094 | [1] 0.025 | nilotinib -0.035 | [2] -0.032 | dasatinib -0.083 | [3] 0.004 | [4] 0.001 | [5] 0.019 | tipifarnib -0.002 | mubritinib 0.055

DDB1 (UniProt Q16531)
inactive: bafetinib -0.019 | [1] -0.025 | nilotinib -0.004 | [2] 0.027 | dasatinib 0.046 | [3] -0.016 | [4] 0.011 | [5] -0.001 | tipifarnib -0.014 | mubritinib 0.023

DBN1 isoform 3 (UniProt Q16643)
Chain of UniProt Q16643 (Q16643 whole entry, looked up): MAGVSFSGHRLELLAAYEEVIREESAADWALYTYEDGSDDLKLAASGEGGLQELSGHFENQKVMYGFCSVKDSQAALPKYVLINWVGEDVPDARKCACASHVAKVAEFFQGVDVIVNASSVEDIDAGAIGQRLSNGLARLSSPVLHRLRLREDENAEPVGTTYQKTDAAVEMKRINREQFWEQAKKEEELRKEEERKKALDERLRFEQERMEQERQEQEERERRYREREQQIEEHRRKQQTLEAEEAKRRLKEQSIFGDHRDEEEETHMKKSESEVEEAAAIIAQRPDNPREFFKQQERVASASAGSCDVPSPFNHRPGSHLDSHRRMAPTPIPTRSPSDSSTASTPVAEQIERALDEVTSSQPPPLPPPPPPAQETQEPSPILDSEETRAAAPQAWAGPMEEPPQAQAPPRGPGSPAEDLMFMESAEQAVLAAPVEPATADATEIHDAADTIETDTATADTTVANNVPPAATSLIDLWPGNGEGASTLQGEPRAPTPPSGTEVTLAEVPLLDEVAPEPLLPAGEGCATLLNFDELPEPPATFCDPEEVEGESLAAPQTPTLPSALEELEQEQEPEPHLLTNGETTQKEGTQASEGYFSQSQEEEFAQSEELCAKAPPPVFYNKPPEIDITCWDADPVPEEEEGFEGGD
active: dasatinib 0.264
inactive: bafetinib -0.106 | [1] 0.032 | nilotinib -0.05 | [2] -0.043 | [3] -0.041 | [4] -0.22 | [5] -0.069 | tipifarnib 0.086 | mubritinib 0

ECH1 (UniProt Q13011)
Chain of UniProt Q13011 (Q13011 whole entry, looked up): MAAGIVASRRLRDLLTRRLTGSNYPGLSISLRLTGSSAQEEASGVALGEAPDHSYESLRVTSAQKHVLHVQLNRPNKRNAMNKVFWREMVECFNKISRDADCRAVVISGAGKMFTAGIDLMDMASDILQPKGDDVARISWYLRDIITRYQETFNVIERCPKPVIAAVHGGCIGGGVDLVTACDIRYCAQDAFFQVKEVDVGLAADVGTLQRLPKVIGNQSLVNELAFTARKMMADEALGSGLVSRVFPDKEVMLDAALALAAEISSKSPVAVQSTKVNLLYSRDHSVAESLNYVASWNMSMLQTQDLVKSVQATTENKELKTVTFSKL
inactive: bafetinib 0.318 | [1] -0.003 | nilotinib -0.024 | [2] 0.013 | dasatinib 0.249 | [3] -0.033 | [4] 0.134 | [5] 0.039 | tipifarnib -0.056 | mubritinib -0.011

FADS1, A0A0A0MR51
inactive: bafetinib -0.03 | [1] 0.062 | nilotinib 0.004 | [2] -0.005 | dasatinib 0.011 | [3] -0.019 | [5] -0.045 | tipifarnib -0.021 | mubritinib 0.028
active: [4] 0.253

DNAJC19 (UniProt Q96DA6)
Chain of UniProt Q96DA6 (Q96DA6 whole entry, looked up): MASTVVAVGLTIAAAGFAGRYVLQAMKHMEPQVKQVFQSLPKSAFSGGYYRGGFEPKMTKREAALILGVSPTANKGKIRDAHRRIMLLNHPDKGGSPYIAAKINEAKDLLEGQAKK
inactive: bafetinib -0.123 | [1] 0.003 | nilotinib 0.025 | [2] 0.002 | dasatinib -0.003 | [3] -0.005 | [4] 0.012 | [5] 0.022 | tipifarnib 0.012 | mubritinib 0.001

DCAF10 (UniProt Q5QP82)
Chain of UniProt Q5QP82 (Q5QP82 whole entry, looked up): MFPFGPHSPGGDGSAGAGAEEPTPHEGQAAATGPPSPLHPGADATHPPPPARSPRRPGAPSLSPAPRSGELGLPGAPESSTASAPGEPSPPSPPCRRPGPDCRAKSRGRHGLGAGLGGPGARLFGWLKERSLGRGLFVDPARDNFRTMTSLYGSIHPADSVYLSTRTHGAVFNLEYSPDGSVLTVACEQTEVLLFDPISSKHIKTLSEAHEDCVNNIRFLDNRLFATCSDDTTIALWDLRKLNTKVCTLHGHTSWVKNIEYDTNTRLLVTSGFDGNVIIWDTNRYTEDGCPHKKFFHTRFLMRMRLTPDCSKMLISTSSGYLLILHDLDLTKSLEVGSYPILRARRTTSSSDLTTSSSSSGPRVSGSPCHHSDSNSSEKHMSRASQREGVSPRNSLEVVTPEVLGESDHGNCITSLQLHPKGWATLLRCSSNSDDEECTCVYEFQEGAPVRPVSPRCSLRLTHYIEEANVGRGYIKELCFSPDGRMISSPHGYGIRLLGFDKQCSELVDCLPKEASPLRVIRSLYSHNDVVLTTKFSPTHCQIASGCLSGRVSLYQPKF
inactive: bafetinib -0.002 | [1] -0.069 | nilotinib -0.052 | [2] 0.041 | dasatinib 0.026 | [3] -0.047 | [4] 0.012 | [5] 0.007 | tipifarnib -0.054 | mubritinib -0.002

FAM117A (UniProt Q9C073)
inactive: bafetinib -0.021 | [1] 0.004 | nilotinib -0.047 | [2] -0.083 | dasatinib -0.046 | [3] -0.018 | [4] 0.016 | [5] 0.032 | tipifarnib 0.039 | mubritinib 0.024

DBR1 (UniProt Q9UK59)
inactive: bafetinib -0.001 | [1] 0.02 | nilotinib -0.023 | [2] 0.05 | dasatinib 0.06 | [3] -0.009 | [4] 0.021 | [5] -0.067 | tipifarnib 0.03 | mubritinib -0.002

EHBP1L1 (UniProt Q8N3D4)
inactive: bafetinib 0.194 | [1] -0.006 | nilotinib -0.081 | [2] -0.218 | dasatinib -0.123 | [3] 0.256 | [4] 0.005 | [5] 0.006 | tipifarnib -0.039 | mubritinib 0.007

EXOC7 (UniProt Q9UPT5)
inactive: bafetinib -0.026 | [1] 0.014 | nilotinib -0.046 | [2] -0.139 | dasatinib -0.234 | [3] -0.035 | [4] 0.002 | [5] 0 | tipifarnib -0.089 | mubritinib -0.011

ELOVL1 (UniProt Q9BW60)
Chain of UniProt Q9BW60 (Q9BW60 whole entry, looked up): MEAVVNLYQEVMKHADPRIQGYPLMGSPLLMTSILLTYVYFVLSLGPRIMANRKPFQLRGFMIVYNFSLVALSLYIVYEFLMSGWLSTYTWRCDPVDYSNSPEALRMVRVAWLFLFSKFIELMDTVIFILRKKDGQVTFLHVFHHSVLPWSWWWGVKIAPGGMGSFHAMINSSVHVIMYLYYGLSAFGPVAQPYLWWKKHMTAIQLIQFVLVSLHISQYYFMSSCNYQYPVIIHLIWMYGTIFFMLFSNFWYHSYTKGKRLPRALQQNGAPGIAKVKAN
inactive: bafetinib -0.245 | [1] 0.12 | nilotinib -0.126 | [2] 0.024 | dasatinib -0.041 | [3] -0.011 | [4] 0.139 | [5] -0.097 | tipifarnib -0.093 | mubritinib 0.011

DNAJB12 (UniProt Q9NXW2)
Chain of UniProt Q9NXW2 (Q9NXW2 whole entry, looked up): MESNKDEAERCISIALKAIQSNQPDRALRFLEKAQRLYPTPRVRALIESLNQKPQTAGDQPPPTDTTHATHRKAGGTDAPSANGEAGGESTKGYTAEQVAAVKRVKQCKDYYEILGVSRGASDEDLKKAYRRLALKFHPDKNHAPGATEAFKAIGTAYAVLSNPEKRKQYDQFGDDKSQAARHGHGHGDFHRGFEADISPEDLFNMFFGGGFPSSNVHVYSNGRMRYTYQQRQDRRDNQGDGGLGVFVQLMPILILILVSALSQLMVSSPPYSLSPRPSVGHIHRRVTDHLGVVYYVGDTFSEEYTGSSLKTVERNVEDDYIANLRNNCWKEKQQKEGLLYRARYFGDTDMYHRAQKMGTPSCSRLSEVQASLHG
inactive: bafetinib -0.057 | [1] 0.007 | nilotinib -0.158 | [2] 0.041 | dasatinib -0.068 | [3] 0.015 | [4] -0.04 | [5] -0.039 | tipifarnib 0.016 | mubritinib 0.01

CUEDC2 (UniProt Q9H467)
inactive: bafetinib -0.072 | [1] 0.003 | nilotinib -0.006 | [2] -0.045 | dasatinib 0.049 | [3] -0.055 | [4] 0.02 | [5] -0.009 | tipifarnib 0.028 | mubritinib 0.042

CTSB (UniProt P07858)
active: bafetinib -0.842
inactive: [1] -0.038 | nilotinib 0.001 | [2] -0.028 | dasatinib -0.008 | [3] -0.029 | [4] 0.014 | [5] 0.033 | tipifarnib 0.008 | mubritinib -0.007

CTSL (UniProt P07711)
inactive: bafetinib -0.261 | [1] -0.046 | nilotinib 0.041 | [2] 0.103 | dasatinib 0.14 | [3] 0.004 | [4] 0.013 | [5] 0.045 | tipifarnib 0.145 | mubritinib -0.006

DBNL isoform 3 (UniProt Q9UJU6)
Chain of UniProt Q9UJU6 (Q9UJU6 whole entry, looked up): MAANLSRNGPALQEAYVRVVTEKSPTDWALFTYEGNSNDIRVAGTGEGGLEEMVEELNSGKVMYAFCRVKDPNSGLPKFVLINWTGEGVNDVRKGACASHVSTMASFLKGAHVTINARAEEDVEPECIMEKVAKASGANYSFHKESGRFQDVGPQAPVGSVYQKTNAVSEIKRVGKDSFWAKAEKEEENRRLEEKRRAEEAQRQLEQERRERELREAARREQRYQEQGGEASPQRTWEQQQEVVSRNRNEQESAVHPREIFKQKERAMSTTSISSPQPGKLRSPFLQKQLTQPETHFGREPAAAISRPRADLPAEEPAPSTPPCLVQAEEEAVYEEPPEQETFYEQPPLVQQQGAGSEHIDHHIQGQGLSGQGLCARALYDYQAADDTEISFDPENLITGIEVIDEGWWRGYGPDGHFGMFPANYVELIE
inactive: bafetinib 0.048 | [1] -0.007 | nilotinib -0.05 | [2] -0.071 | dasatinib -0.098 | [3] -0.013 | [4] -0.003 | [5] 0.057 | tipifarnib -0.096 | mubritinib 0.032

FAM207A (UniProt Q9NSI2)
Chain of UniProt Q9NSI2 (Q9NSI2 whole entry, looked up): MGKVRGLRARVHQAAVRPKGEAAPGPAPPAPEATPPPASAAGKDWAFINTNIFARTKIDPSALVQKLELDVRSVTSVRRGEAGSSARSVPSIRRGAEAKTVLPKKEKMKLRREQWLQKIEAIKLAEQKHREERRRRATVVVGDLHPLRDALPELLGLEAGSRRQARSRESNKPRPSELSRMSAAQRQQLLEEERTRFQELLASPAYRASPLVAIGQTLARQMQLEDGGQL
inactive: bafetinib 0.002 | [1] 0.076 | nilotinib -0.071 | [2] -0.087 | dasatinib 0.006 | [3] -0.059 | [5] -0.127 | tipifarnib 0.003 | mubritinib -0.238

Source: the supplement of paper PMC10849652
